According to PubChem BioAssay (EPA / NIEHS):
Several values for one entry are separate records, joined by “and”; a condition that tells them apart may be missing. Equal values may be shown once. The source holds several records for some structures; these can differ, active in one and inactive in another. Activity calls are given as the source filed them. The calls were made as follows: active = hit-call score of the fitted dose curve at least 0.9, where 1 is the maximum; inactive = score below 0.9.

What was measured:
[1] = ATG_GLI_CIS: Attagene CIS-FACTORIAL HepG2 Assay for human Zinc Finger Protein GLI1 (AID 2282945); conditions: HepG2, Attagene cis-factorial reporter mRNA, GLI element; actives raise or lower the signal
Method in brief: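 Transiently transfected HepG2 cells report endogenous transcription factor activity via cis-element-driven reporter units. After 24 h compound exposure, reporter mRNA was measured by RT-PCR with capillary electrophoresis; bidirectional fitting against DMSO baseline.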

[2] = ATG_GRE_CIS: Attagene CIS-FACTORIAL HepG2 Assay for human Glucocorticoid Response Elements (GRE) (AID 2282947); conditions: HepG2 GRE cis-reporter, Attagene multiplex mRNA; actives raise or lower the signal
Method in brief: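 Transiently transfected HepG2 cells carrying GRE cis-reporter units (endogenous TF activity) dosed 24 h; reporter mRNA quantified by RT-PCR, 6-FAM labelling, HpaI digestion and capillary electrophoresis. Bidirectional fit versus DMSO baseline.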

[3] = ATG_ISRE_CIS: Attagene CIS-FACTORIAL HepG2 Assay for human Interferon Regulatory Factor 1 (IRF1) binding to an Interferon-Stimulated Response Element (ISRE) (AID 2282948); conditions: HepG2 ISRE cis-reporter (Attagene), mRNA transcription readout; actives raise or lower the signal
Method in brief: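 Quantitation relies on labelled RT-PCR fragments separated by capillary electrophoresis. Human HepG2 cells bearing cis-promoter reporter constructs were treated 24 h; DMSO served as baseline for bidirectional fitting.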

[4] = ATG_M_32_CIS: Attagene CIS-FACTORIAL HepG2 Assay for M32 Transcription Factor (Internal Marker) (AID 2282949); conditions: HepG2 Attagene cis-factorial M32 reporter, mRNA; actives raise or lower the signal;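 also: background control marker of the multiplexed CIS panel rather than a real target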
Method in brief: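 Fluorescent capillary electrophoresis peaks of HpaI-digested, FAM-labelled RT-PCR reporter products give the signal. Source: transiently transfected human liver HepG2 cells, 24 h after chemical dosing; bidirectional fitting against DMSO.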

[5] = ATG_M_06_CIS: Attagene CIS-FACTORIAL HepG2 Assay for M06 Transcription Factor (Internal Marker) (AID 2282950); conditions: HepG2 Attagene CIS-FACTORIAL M06 internal marker reporter; actives raise or lower the signal
Method in brief: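 HepG2 liver cells, 24 h exposure. Reporter transcripts from transfected cis-element constructs quantified by RT-PCR/capillary electrophoresis fluorescence. Bidirectional curve fit against DMSO.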

[6] = biological target: Hypoxia-inducible factor 1-alpha (Homo sapiens) (UniProt Q16665); assay: ATG_HIF1a_CIS: Attagene CIS-FACTORIAL HepG2 Assay for human Hypoxia Inducible Factor 1 (HIF1A) (AID 2282951); conditions: HepG2 Attagene cis-factorial HIF1a reporter transcription; actives raise or lower the signal
Hypoxia-inducible factor 1-alpha (Homo sapiens), sequence (Q16665 whole entry, looked up): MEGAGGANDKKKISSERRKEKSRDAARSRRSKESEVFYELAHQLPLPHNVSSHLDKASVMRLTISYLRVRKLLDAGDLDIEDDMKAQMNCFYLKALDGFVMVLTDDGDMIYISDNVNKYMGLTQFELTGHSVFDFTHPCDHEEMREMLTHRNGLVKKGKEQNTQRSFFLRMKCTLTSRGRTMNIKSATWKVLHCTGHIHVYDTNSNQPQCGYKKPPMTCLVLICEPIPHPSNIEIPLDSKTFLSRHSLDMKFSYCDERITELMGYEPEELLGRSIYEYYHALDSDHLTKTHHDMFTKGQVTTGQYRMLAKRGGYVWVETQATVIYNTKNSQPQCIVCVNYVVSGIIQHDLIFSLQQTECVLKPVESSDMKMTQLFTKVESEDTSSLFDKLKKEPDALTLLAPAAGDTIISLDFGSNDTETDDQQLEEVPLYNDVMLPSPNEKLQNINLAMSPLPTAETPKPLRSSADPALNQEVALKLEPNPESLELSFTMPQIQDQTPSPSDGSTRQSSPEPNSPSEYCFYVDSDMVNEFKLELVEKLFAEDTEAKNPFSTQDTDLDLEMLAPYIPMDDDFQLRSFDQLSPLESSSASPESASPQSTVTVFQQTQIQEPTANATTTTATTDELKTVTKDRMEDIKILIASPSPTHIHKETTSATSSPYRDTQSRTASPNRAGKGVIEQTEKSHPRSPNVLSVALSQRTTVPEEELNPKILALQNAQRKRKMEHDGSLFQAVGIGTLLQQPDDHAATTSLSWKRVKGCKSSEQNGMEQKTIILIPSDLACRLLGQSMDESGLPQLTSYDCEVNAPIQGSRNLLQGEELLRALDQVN
Method in brief: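 In this multiplexed cell assay, HepG2 cells bearing transfected cis reporters are dosed for 24 h and reporter mRNA is read by RT-PCR plus capillary electrophoresis; signal increases and decreases are both scored against DMSO.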

[7] = biological target: Hepatocyte nuclear factor 6 (Homo sapiens) (UniProt Q9UBC0); assay: ATG_HNF6_CIS: Attagene CIS-FACTORIAL HepG2 Assay for human Hepatocyte Nuclear Factor 6 (HNF6) (AID 2282952); conditions: HepG2 Attagene cis-factorial HNF6 reporter transcription; actives raise or lower the signal
Hepatocyte nuclear factor 6 (Homo sapiens), sequence (Q9UBC0 whole entry, looked up): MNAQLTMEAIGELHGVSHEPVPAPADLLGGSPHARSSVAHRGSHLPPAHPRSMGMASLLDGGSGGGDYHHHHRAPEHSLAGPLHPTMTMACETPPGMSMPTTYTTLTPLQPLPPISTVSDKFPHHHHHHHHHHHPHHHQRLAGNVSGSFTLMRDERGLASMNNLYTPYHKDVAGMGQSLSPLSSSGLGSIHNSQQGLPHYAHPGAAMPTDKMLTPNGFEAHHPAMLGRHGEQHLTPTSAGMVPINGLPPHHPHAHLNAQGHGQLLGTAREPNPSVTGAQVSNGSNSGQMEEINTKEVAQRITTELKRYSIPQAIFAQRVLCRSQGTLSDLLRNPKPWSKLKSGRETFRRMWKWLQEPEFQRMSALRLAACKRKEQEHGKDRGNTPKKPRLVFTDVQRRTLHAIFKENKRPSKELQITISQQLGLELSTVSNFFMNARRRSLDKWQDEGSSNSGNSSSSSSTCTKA
Method in brief: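 HepG2, transient MRTU transfection (cis promoters); 24 h chemical exposure; total RNA → oligo(dT) RT → PCR → 6-FAM labelling → HpaI cut → CE; bidirectional fit vs DMSO.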

[8] = biological target: Heat shock factor protein 1 (Homo sapiens) (UniProt Q00613); assay: ATG_HSE_CIS: Attagene CIS-FACTORIAL HepG2 Assay for human Heat Shock Transcription Factor 1 (HSE) (AID 2282953); conditions: HepG2 HSE cis-reporter, Attagene RNA transcription; actives raise or lower the signal
Heat shock factor protein 1 (Homo sapiens), sequence (Q00613 whole entry, looked up, the tested form may be a part): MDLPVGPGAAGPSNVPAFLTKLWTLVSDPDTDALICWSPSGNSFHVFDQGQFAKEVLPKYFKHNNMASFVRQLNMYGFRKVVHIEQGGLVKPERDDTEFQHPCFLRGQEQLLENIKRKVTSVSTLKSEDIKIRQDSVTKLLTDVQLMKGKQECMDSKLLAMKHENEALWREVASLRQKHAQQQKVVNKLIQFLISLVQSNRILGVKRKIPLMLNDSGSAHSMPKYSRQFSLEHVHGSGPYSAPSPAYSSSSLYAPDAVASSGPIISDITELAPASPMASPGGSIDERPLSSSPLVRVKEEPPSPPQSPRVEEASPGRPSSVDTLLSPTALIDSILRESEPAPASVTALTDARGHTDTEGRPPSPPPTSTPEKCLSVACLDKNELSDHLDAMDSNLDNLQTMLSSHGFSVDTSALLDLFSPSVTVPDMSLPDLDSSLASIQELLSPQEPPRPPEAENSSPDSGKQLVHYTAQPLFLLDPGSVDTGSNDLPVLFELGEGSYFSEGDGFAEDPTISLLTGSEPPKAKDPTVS
Method in brief: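 Endogenous transcription factor activity captured via cis-promoter reporter units transfected into HepG2; treatment lasted 24 h. Fluorescence intensity of reporter fragments analysed with bidirectional curve fitting, DMSO baseline.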

[9] = ATG_MRE_CIS: Attagene CIS-FACTORIAL HepG2 Assay for human Metal Responsive Element (MRE) (AID 2282954); conditions: HepG2 MRE cis-reporter transcription, Attagene multiplex; actives raise or lower the signal
Method in brief: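 HepG2 cells transiently transfected with cis-element-driven reporter units; mRNA measured 24 h after dosing. Reporter transcripts quantified by RT-PCR, FAM labelling, HpaI digestion and capillary electrophoresis; bidirectional fit versus DMSO.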

[10] = ATG_PBREM_CIS: Attagene CIS-FACTORIAL HepG2 Assay for human Phenobarbital-responsive Enhancer Module (PBREM) (AID 2282955); conditions: HepG2 PBREM cis-reporter, Attagene multiplexed transcription; actives raise or lower the signal
Method in brief: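 After a 24 h incubation with test chemical, transfected HepG2 cells yield total RNA; reporter-specific RT-PCR products are fluorescently labelled, HpaI-digested and resolved by capillary electrophoresis against ROX size standards.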

[11] = biological target: Paired box protein Pax-6 (Homo sapiens) (UniProt P26367); assay: ATG_Pax6_CIS: Attagene CIS-FACTORIAL HepG2 Assay for human Paired Box 6 (PAX6) (AID 2282956); conditions: HepG2 CIS-FACTORIAL PAX6 reporter transcription, RNA readout; actives raise or lower the signal
Paired box protein Pax-6 (Homo sapiens), sequence (P26367 whole entry, looked up): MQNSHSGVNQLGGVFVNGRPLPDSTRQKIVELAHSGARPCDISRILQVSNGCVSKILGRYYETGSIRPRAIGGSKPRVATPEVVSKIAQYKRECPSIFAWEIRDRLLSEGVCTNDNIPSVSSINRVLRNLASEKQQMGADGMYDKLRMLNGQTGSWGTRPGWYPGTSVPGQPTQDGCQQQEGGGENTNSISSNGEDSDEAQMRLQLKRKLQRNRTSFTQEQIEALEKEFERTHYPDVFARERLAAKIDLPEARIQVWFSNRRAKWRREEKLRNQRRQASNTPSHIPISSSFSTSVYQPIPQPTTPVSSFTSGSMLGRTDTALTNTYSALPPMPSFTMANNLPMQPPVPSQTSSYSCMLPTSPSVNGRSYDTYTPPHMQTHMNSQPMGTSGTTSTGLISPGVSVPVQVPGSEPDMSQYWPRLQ
Method in brief: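 After twenty-four hours of chemical exposure, transfected HepG2 cells are harvested for RNA. Cis-promoter reporter transcripts are amplified, fluorescently labelled and sized by capillary electrophoresis, with gain and loss of signal scored against DMSO.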

[12] = ATG_PXRE_CIS: Attagene CIS-FACTORIAL HepG2 Assay for human Pregnane X Receptor Element (PXRE) (AID 2282957); conditions: HepG2 Attagene CIS-FACTORIAL PXRE reporter, mRNA; actives raise or lower the signal
Method in brief: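 Transfect HepG2 with MRTUs (cis promoter elements); dose chemical, incubate 24 h; isolate RNA, RT with oligo(dT), PCR, 6-FAM label, HpaI cut, CE. Gain/loss fit vs DMSO.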

[13] = ATG_PPRE_CIS: Attagene CIS-FACTORIAL HepG2 Assay for human Peroxisome Proliferator-activated Response Element (PPRE) (AID 2282958); conditions: HepG2 PPRE cis-element reporter, Attagene transcription factor profiling; actives raise or lower the signal
Method in brief: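 Multiplexed reporter transcription units under cis-regulatory promoters were transfected into HepG2 cells to capture endogenous factor activity. A 24 h incubation preceded RNA isolation and fluorescent RT-PCR fragment analysis.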

[14] = ATG_Sox_CIS: Attagene CIS-FACTORIAL HepG2 Assay for human SRY-box transcription factor (SOX) (AID 2282960); conditions: HepG2 Attagene cis-factorial SOX reporter, mRNA; actives raise or lower the signal
Method in brief: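 After 24 h of chemical treatment, transfected HepG2 reporter cells are lysed for total RNA. Transcript levels come from RT-PCR with labelled primer extension and capillary electrophoresis, analysed bidirectionally versus DMSO.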

[15] = biological target: Transcription factor Sp1 (Homo sapiens) (UniProt P08047); assay: ATG_Sp1_CIS: Attagene CIS-FACTORIAL HepG2 Assay for human Specificity Protein 1 (Sp1) (AID 2282961); conditions: HepG2 Sp1 cis-reporter transcription, actives raise or lower the signal
Transcription factor Sp1 (Homo sapiens), sequence (P08047 whole entry, looked up): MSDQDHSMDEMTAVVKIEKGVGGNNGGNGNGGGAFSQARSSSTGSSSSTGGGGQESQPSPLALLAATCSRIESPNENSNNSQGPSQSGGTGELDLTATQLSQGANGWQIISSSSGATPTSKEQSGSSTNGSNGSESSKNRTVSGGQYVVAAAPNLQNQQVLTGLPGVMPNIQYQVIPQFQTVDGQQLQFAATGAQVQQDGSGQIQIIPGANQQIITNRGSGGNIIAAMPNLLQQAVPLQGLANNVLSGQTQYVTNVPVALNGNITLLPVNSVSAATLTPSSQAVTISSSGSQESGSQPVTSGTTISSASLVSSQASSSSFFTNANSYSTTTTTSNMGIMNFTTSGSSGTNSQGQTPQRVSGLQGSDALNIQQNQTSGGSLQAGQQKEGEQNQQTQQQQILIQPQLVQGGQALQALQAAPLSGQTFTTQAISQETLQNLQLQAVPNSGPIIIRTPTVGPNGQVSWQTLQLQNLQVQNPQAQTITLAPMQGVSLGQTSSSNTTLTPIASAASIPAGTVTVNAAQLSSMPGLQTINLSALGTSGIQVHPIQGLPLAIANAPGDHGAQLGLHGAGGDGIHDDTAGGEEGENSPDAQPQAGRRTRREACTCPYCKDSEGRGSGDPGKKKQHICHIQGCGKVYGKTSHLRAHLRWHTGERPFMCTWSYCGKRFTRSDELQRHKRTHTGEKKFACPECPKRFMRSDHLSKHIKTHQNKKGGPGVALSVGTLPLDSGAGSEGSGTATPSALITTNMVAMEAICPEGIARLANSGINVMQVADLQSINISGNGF
Method in brief: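 Sp1-driven reporter mRNA, read as capillary electrophoresis fluorescence after RT-PCR, in transiently transfected HepG2 cells dosed for 24 h; signal change in either direction relative to DMSO.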

[16] = ATG_SREBP_CIS: Attagene CIS-FACTORIAL HepG2 Assay for human Sterol Regulatory Element Binding (SREBP) (AID 2282962); conditions: HepG2 Attagene cis-factorial SREBP reporter, mRNA; actives raise or lower the signal
Method in brief: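 Twenty-four hours after chemical dosing of transfected HepG2 cultures, reporter RNA was converted to cDNA, amplified, end-labelled with 6-FAM and resolved by capillary electrophoresis. Responses were fitted relative to DMSO.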

[17] = ATG_TA_CIS: Attagene CIS-FACTORIAL HepG2 Assay for human TA Basal Promoter (AID 2282964); conditions: HepG2 Attagene CIS-factorial TA basal promoter reporter; actives raise or lower the signal
Method in brief: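 Fluorescence from labelled RT-PCR reporter fragments, separated by capillary electrophoresis, gives the signal. Cells: HepG2 transiently carrying multiple reporter units, 24 h chemical dosing. Gain or loss relative to DMSO.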

[18] = ATG_RORE_CIS: Attagene CIS-FACTORIAL HepG2 Assay for human RAR-related Orphan Receptor Element (RORE) (AID 2282959); conditions: HepG2 Attagene cis-factorial RORE reporter, mRNA; actives raise or lower the signal
Method in brief: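 Fluorescence intensity of reporter-specific cDNA fragments, separated by capillary electrophoresis, gives the signal. Source: HepG2 liver cells transiently transfected with cis-element reporters and exposed 24 h; DMSO-normalized bidirectional fit.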

[19] = biological target: Signal transducer and activator of transcription 3 (Homo sapiens) (UniProt P40763); assay: ATG_STAT3_CIS: Attagene CIS-FACTORIAL HepG2 Assay for human Signal Transducer and Activator of Transcription 3 (STAT3) (AID 2282963); conditions: HepG2, Attagene cis-factorial STAT3 reporter transcription; actives raise or lower the signal
Signal transducer and activator of transcription 3 (Homo sapiens), sequence (P40763 whole entry, looked up): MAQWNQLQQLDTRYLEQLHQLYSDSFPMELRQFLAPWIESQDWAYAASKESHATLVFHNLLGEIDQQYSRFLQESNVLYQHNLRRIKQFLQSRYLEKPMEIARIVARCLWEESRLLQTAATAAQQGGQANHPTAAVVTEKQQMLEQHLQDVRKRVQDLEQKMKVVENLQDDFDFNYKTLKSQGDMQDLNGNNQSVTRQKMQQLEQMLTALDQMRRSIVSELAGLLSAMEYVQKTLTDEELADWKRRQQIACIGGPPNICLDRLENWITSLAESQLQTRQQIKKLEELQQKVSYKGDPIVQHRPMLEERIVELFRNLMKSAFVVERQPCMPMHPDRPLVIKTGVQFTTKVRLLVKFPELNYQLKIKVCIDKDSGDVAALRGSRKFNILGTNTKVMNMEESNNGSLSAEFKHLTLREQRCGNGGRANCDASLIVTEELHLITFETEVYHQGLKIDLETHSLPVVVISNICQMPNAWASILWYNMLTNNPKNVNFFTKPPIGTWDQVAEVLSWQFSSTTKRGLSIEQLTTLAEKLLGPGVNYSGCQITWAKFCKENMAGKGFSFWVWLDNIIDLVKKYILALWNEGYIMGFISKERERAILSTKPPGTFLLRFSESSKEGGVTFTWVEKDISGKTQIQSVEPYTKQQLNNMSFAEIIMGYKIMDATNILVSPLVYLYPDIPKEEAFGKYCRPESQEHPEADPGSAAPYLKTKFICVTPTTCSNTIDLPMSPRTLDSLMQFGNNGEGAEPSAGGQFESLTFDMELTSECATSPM
Method in brief: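 HepG2 cells transiently transfected with multiple cis-element-driven reporter units report endogenous transcription factor activity. After 24 h compound exposure, reporter mRNA is measured by RT-PCR, 6-FAM labelling, HpaI digestion and capillary electrophoresis. Fitted bidirectionally versus DMSO.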

[20] = biological target: Bile acid receptor (Homo sapiens) (UniProt Q96RI1); assay: ATG_IR1_CIS: Attagene CIS-FACTORIAL HepG2 Assay for human Nuclear Receptor Subfamily 1 Group H Member 4 (NR1H4), IR1 submotif (AID 2282946); conditions: IR1 reporter transcription, actives raise or lower the signal
Bile acid receptor (Homo sapiens), sequence (Q96RI1 whole entry, looked up): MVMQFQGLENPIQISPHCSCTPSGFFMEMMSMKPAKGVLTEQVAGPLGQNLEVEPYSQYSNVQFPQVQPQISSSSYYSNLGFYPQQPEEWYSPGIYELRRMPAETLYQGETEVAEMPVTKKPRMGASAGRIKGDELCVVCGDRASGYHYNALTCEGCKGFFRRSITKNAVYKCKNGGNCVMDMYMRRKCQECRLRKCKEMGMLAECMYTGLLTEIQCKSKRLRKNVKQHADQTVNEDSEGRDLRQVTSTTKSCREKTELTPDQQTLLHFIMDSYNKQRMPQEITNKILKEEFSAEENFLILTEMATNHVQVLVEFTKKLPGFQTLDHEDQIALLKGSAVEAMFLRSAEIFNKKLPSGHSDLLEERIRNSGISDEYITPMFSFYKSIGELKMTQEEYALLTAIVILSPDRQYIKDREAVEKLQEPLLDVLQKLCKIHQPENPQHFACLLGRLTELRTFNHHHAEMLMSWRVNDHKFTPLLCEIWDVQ
Method in brief: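 HepG2 cells transiently transfected with multiple cis-promoter-driven reporter units to measure endogenous transcription factor activity; 24 h exposure. Reporter mRNA read by RT-PCR, FAM labelling, HpaI digestion and capillary electrophoresis. Bidirectional fit versus DMSO.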

Measured: AC50

COP(=S)(OC)Oc1ccc(SC)c(C)c1
active: [10] 39.3 µM | [12] 10.8 µM | [16] 24.7 µM
not listed: [18] | [19] | [20]
inactive: all other assays above

O=C(O)COc1ccc(Cl)cc1Cl
not listed: [8] | [10] | [13] | [18] | [19] | [20]
inactive: all other assays above

Clc1ccccc1-c1nnc(-c2ccccc2Cl)nn1
active: [13] 8.03 µM
not listed: [2] | [20]
inactive: all other assays above

[2H]C1([2H])[n+]2ccccc2-c2cccc[n+]2C1([2H])[2H]
active: [12] 18.6 µM | [16] 13.3 µM
not listed: [18] | [19] | [20]
inactive: all other assays above

CCC(C)Nc1c([N+](=O)[O-])cc(C(C)(C)C)cc1[N+](=O)[O-] (centres undefined)
active: [9] 31.6 µM | [12] 3.43 µM
not listed: [8] | [10] | [18] | [19] | [20]
inactive: all other assays above

C[C@H]1[C@H](c2ccc(Cl)cc2)SC(=O)N1C(=O)NC1CCCCC1
active: [9] 38.3 µM | [10] 27.2 µM | [12] 1.93 µM
not listed: [13] | [18] | [20]
inactive: all other assays above

CC(C)(C)C(O)C(Oc1ccc(Cl)cc1)n1cncn1 (centres undefined)
inactive: [1] | [3] | [4] | [5] | [6] | [7] | [8] | [9] | [10] | [11] | [18] | [14] | [15] | [16] | [17]
active: [9] 7.83 µM | [10] 2.82 µM and 5.04 µM and 7.04 µM | [12] 1.27 µM [middle of 6 runs] | [16] 48.7 µM and 23.2 µM and 24 µM

COP(=S)(OC)Oc1ccc([N+](=O)[O-])cc1
not listed: [2] | [18] | [19]
inactive: all other assays above
